Data as given in the antibiotic and cytotoxicity screens of Wong et al. (2023).
Screen size: about 39,000 compounds; about 3,300 (8.5%) were called active. For the sample, actives were picked, then their nearest neighbours and some compounds at random.

Test system: HepG2
Experiment: cytotoxicity call (relative viability < 0.9)
Conditions: 10 µM

| Structure (SMILES) | cytotoxicity call |
| --- | --- |
| COc1ccc(CN(C)C[C@@H]2Oc3ccc(NC(=O)Cn4cnnn4)cc3CC(=O)N([C@H](C)CO)C[C@H]2C)cc1 | inactive |
| C[C@@H]1CN([C@H](C)CO)C(=O)c2cc(NS(=O)(=O)c3cn(C)cn3)ccc2O[C@@H](C)CCCCO[C@@H]1CN(C)S(=O)(=O)c1ccccc1 | inactive |
| C[C@H](CO)N1C[C@H](C)[C@H](CN(C)C(=O)Nc2ccc(F)cc2)Oc2ccc(NS(C)(=O)=O)cc2C1=O | inactive |
| COc1ccc(S(=O)(=O)N(C)C[C@H]2Oc3ccc(NC(=O)Cc4ccccc4)cc3CC(=O)N([C@H](C)CO)C[C@@H]2C)cc1 | inactive |
| C[C@H](CO)N1C[C@H](C)[C@H](CN(C)C(=O)Cc2ccccc2)OCCCC[C@H](C)Oc2ccc(NC(=O)CCC(F)(F)F)cc2C1=O | inactive |
| C[C@@H]1CN([C@H](C)CO)C(=O)c2cc(NS(=O)(=O)c3ccc(Cl)cc3)ccc2O[C@@H](C)CCCCO[C@H]1CN(C)C(=O)Nc1ccc(F)cc1 | active |
| CC(C)NC(=O)Nc1ccc2c(c1)C(=O)N([C@H](C)CO)C[C@H](C)[C@@H](CN(C)Cc1ccc(C(F)(F)F)cc1)OCCCC[C@H](C)O2 | inactive |
| COc1ccc2c3c(n(c2c1)C)[C@H](CO)N(C[C@]13CCN(CC1)S(=O)(=O)C)C(=O)CN(C)C | inactive |
| C[C@@H]1CN([C@H](C)CO)C(=O)Cc2cc(NC(=O)CCC(F)(F)F)ccc2O[C@H]1CN(C)Cc1ccc(C(F)(F)F)cc1 | active |
| CC(C)Oc1ccccc1OCc1cnnn1CC(=O)NS(=O)(=O)c1ccccc1OC(F)(F)F | inactive |
| CN(C)CCCNC(=O)[C@@H]1c2ccccc2C(=O)N(Cc2cc(C(F)(F)F)cc(C(F)(F)F)c2)[C@H]1c1ccc(CO)cc1 | inactive |
| COc1ccc(S(=O)(=O)N(C)C[C@@H]2OCCCC[C@@H](C)Oc3ccc(NS(=O)(=O)c4ccc(Cl)cc4)cc3C(=O)N([C@@H](C)CO)C[C@H]2C)cc1 | active |
| C[C@@H]1CN([C@@H](C)CO)C(=O)c2cccc(NS(=O)(=O)c3ccc(Cl)cc3)c2O[C@H]1CN(C)Cc1ccc(Oc2ccccc2)cc1 | inactive |
| CN(C)S(=O)(=O)N1C[C@H]2C[C@H](C(=O)Nc3cccnc3)[C@@H](C1)O2 | inactive |
| C[C@@H]1CN([C@H](C)CO)C(=O)c2cc(NC(=O)Nc3ccc4c(c3)OCO4)ccc2O[C@@H](C)CCCCO[C@@H]1CN(C)CC1CCCCC1 | inactive |
| CN(C)CCNC(=O)[C@H]1CN(Cc2cnn(C)c2)Cc2ccnn2C1 | inactive |
| COc1ccc(NC(=O)Nc2ccc3c(c2)C(=O)N([C@H](C)CO)C[C@H](C)[C@H](CN(C)Cc2ccccc2)OCCCC[C@@H](C)O3)cc1 | inactive |
| C[C@H]1CN([C@@H](C)CO)C(=O)c2cc(NC(=O)Cc3cn(C)c4ccccc34)ccc2O[C@H]1CN(C)Cc1ccc(Cl)c(Cl)c1 | inactive |
| COc1cc2nc(N3CCCN(Cc4ccccc4)CC3)nc(NC3CCN(Cc4ccccc4)CC3)c2cc1OC | active |

| Structure (SMILES) | cytotoxicity call |
| --- | --- |
| C[C@@H]1CN([C@@H](C)CO)C(=O)c2cc(NC(=O)Cc3ccccc3)ccc2O[C@@H]1CN(C)Cc1ccc(C(=O)Nc2ccccc2N)cc1 | inactive |
| COC(=O)[C@@H](NC(=O)Cn1cc(CCC(=O)NO)nn1)c1ccccc1 | inactive |
| Cc1noc(C)c1S(=O)(=O)Nc1ccc2c(c1)C(=O)N([C@H](C)CO)C[C@H](C)[C@@H](CN(C)S(=O)(=O)c1cn(C)cn1)OCCCC[C@H](C)O2 | inactive |
| C[C@@H]1CN([C@@H](C)CO)S(=O)(=O)c2ccc(-c3cncnc3)cc2O[C@H]1CN(C)C(=O)NC1CCCC1 | inactive |
| C[C@H](CO)N1C[C@H](C)[C@@H](CN(C)S(=O)(=O)c2ccccc2)Oc2ncc(-c3cccc(C(=O)N(C)C)c3)cc2C1=O | inactive |
| CN(c1ncccc1CNc1nc(Nc2ccc3c(c2)CC(=O)N3)ncc1C(F)(F)F)S(C)(=O)=O | active |
| C[C@@H]1CN([C@@H](C)CO)C(=O)c2cc(NC(=O)NC3CCCCC3)ccc2O[C@@H]1CN(C)S(C)(=O)=O | inactive |
| COC(=O)CSc1cc(C)nc(N)n1 | inactive |
| C[C@@H]1CN([C@H](C)CO)C(=O)c2cc(NC(=O)Nc3ccc(F)cc3)ccc2O[C@@H](C)CCCCO[C@H]1CN(C)C(=O)Nc1ccc(C(F)(F)F)cc1 | active |
| C[C@@H]1CN([C@H](C)CO)C(=O)c2cc(C#Cc3ccccc3)cnc2O[C@@H]1CN(C)C(=O)CCN1CCCCC1 | inactive |
| Cc1ccc(S(=O)(=O)N(C)C[C@@H]2Oc3ccc(NS(=O)(=O)c4cn(C)cn4)cc3CC(=O)N([C@H](C)CO)C[C@H]2C)cc1 | inactive |
| Nc1ncnc2c1c(I)cn2[C@@H]1O[C@H](CO)[C@@H](O)[C@H]1O | active |
| CCN(CC)CCCC(C)Nc1ccnc2cc(Cl)ccc12.O=P(O)(O)O.O=P(O)(O)O (stereo not given) | active |
| COc1ccccc1CNC(=O)C[C@H]1CC[C@H]2[C@@H](COC[C@H](O)CN2C(=O)Nc2ccc(F)cc2)O1 | active |
| C[C@H]1CCCCO[C@@H](CN(C)Cc2ccncc2)[C@@H](C)CN([C@@H](C)CO)C(=O)c2cc(NC(=O)CCC(F)(F)F)ccc2O1 | inactive |
| Cc1ccc(S(=O)(=O)Nc2ccc3c(c2)C(=O)N([C@@H](C)CO)C[C@H](C)[C@H](CN(C)C(=O)Nc2cccc4ccccc24)O3)cc1 | inactive |
| C[C@H]1CN([C@@H](C)CO)C(=O)c2cccc(NC(=O)Nc3ccc(F)cc3)c2O[C@H]1CN(C)Cc1ccc(Cl)c(Cl)c1 | inactive |
| Cc1ccc(S(=O)(=O)Nc2ccc3c(c2)C(=O)N([C@H](C)CO)C[C@H](C)[C@@H](CN(C)C(=O)c2ccccc2)OCCCC[C@H](C)O3)cc1 | inactive |
| COc1ccc(CN(C)C[C@@H]2OCCCC[C@H](C)Oc3ccc(NS(=O)(=O)c4cccs4)cc3C(=O)N([C@H](C)CO)C[C@@H]2C)cc1 | inactive |

| Structure (SMILES) | cytotoxicity call |
| --- | --- |
| COc1ccc(-c2cn(CCNC(=O)[C@@H](NS(=O)(=O)c3ccc(C)cc3)C(C)C)nn2)cc1OC | inactive |
| Nc1ncnc2c1c(I)cn2[C@H]1O[C@@H](CO)[C@@H](O)[C@@H]1O | active |
| CCCC#Cc1cnc2c(c1)C(=O)N([C@H](C)CO)C[C@H](C)[C@@H](CN(C)S(=O)(=O)c1cn(C)cn1)O2 | inactive |
| C[C@H]1CN([C@@H](C)CO)C(=O)Cc2cc(NC(=O)Nc3cccc4ccccc34)ccc2O[C@@H]1CN(C)CC1CCCCC1 | active |
| CC(=O)N[C@H]1[C@H](O[C@@H]2[C@@H](O)[C@H](C)O[C@@H](Oc3ccc4c(=O)c(-c5ccc(O)cc5)coc4c3)[C@@H]2O)O[C@H](CO)[C@@H](O[C@@H]2O[C@@H](C)[C@H](O)[C@@H](O)[C@H]2O)[C@@H]1O | inactive |
| COc1ccc(S(=O)(=O)Nc2ccc3c(c2)C(=O)N([C@@H](C)CO)C[C@H](C)[C@H](CN(C)Cc2ccc(Cl)c(Cl)c2)OCCCC[C@@H](C)O3)cc1 | active |
| C[C@H]1CC/C=C\[C@H]2O[C@@]34C=CCN(c5ccc(Cl)cc5)C(=O)[C@H]3N(CCO)C(=O)[C@]4(C)[C@@H]2C(=O)O1 | inactive |
| CCN1CCCC[C@@H]1C(=O)O | inactive |
| CC(=O)n1cc([C@@H]2C=C(C(=O)N3CCN(C)CC3)O[C@H](OCc3ccc(CO)cc3)C2)c2ccccc21 | inactive |
| COc1ccc(NC(=O)N(C)C[C@H]2Oc3ccc(NC(=O)CCCCCC(=O)Nc4ccccc4N)cc3C(=O)N([C@@H](C)CO)C[C@H]2C)cc1 | inactive |
| C[C@@H]1CN([C@@H](C)CO)C(=O)Cc2cc(NC(=O)Nc3ccc(F)cc3)ccc2O[C@@H]1CN(C)Cc1ccc(-c2ccccc2)cc1 | active |
| C[C@H]1CCCCO[C@H](CN(C)C(=O)Nc2cccc3ccccc23)[C@@H](C)CN([C@@H](C)CO)C(=O)c2cc(NC(=O)Nc3ccccc3)ccc2O1 | inactive |
| C[C@H](CO)N1C[C@H](C)[C@H](CN(C)C(=O)Nc2cccc3ccccc23)Oc2ncc(-c3cc4ccccc4o3)cc2C1=O | inactive |
| C[C@@H]1CCCCO[C@H](CN(C)C(=O)Nc2cccc3ccccc23)[C@H](C)CN([C@@H](C)CO)C(=O)c2cc(NC(=O)Nc3ccc4c(c3)OCO4)ccc2O1 | inactive |
| C[C@H]1CN([C@@H](C)CO)C(=O)c2cccc(NC(=O)Nc3ccc(C(F)(F)F)cc3)c2O[C@H]1CN(C)S(C)(=O)=O | inactive |
| COc1ccc(S(=O)(=O)N(C)C[C@@H]2Oc3ccc(NS(=O)(=O)c4ccccc4)cc3CC(=O)N([C@H](C)CO)C[C@@H]2C)cc1 | inactive |
| C[C@H](CO)N1C[C@H](C)[C@@H](CN(C)S(=O)(=O)c2ccc(Cl)cc2)OCCCC[C@H](C)Oc2ccc(NS(=O)(=O)c3ccc(F)cc3)cc2C1=O | inactive |
| Cc1ccc(S[C@]2(C(=O)NCc3ccccc3)CC(=O)N(C3CCCCC3)[C@@H]2c2ccc(CO)cc2I)cc1 | inactive |
